Screens as filed in PubChem BioAssay.
Compounds with a hit are over-represented: about 2.8% of the library has one in this group of screens.
HTT ATP protect: protects HTT-Q103 PC12 cells, measured by ATP | PC12 HTT-Q103 induced, cytoprotection, ATP luminescence, 40 h | Potency, µM (titrated, usually from 56.4 µM), inactives show cytoprotection (ATP increase), actives largely listed as activators | hit rate 0.14% among 230,000 | AID 1471; also: % of control where 0% means no effect; nearly all actives have a fitted effect of over 45% in size
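Huntington model: PC12 line, ecdysone-inducible HTTQ103 exon1–GFP, tebufenozide 100 nM. Test articles in a dose series. Endpoint luminescence from cellular ATP.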
ATXN2 expr inh: ATXN2 expression inhibition. HEK-293 ATXN2-luciferase reporter, luminescence, 24 h. Potency, µM (doses to about 57 µM), for the others: at the highest dose activity change, negative = inhibition, actives largely listed as inhibitors. hit rate 0.72% among 360,000. AID 1745845; also: % is scaled to controls: 0 for no effect and ±100 for the full control effect; nearly all actives have a fitted effect of over 55% in size
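qHTS (up to 57 uM final) was run with 24 h compound exposure of reporter cells at 37 °C. Each well was multiplexed: SteadyGlo luminescence measured ATXN2-luciferase expression after a fluorogenic Gly-Phe-AFC viability readout (25 uM final).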
ATXN viability: reduces viability in counter-screen for ATXN expression inhibitors. S2 cells (HEK-293 line with an ATXN2-luciferase reporter) viability, CellTiter-Fluor protease fluorescence, 24 h. Potency, µM (titrated, usually from 56.7 µM), usual class: cytotoxic. hit rate 0.49% among 400,000. AID 651635; also: nearly all actives have a fitted effect of over 40% in size
HttQ103 aggreg: inhibitors of mutant huntingtin aggregate formation in PC12 cells | Potency, µM (titrated, usually from 46.1 µM), for the others: at the top dose activity change, negative = inhibition, most hits filed as inhibitors | PC12 HttQ103-GFP aggregates, Acumen cytometry, 40 h | AID 1688 | hit rate 1.1% among 220,000; also: % is scaled to controls: 0 for no effect and ±100 for the full control effect; nearly all actives have a fitted effect of over 60% in size
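Multiplexed with ATP-based cell death, this channel scores GFP aggregates in PC12 cells expressing inducible HTTex1-Q103-GFP. Induction used 100 nM tebufenozide; compounds were tested in concentration series.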
HepG2 viability: HepG2 cytotoxicity, counter-screen for TGF-b inhibitors | Potency, µM (titrated, usually from 46.1 µM), for inactives: at the top dose activity change, negative = cytotoxicity, actives largely listed as cytotoxic | hit rate 0.76% among 410,000 | HepG2 CAGA-GFP viability, ATP luminescence, 18 h | AID 588856
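CellTiter-Glo luminescence gave cytotoxicity after 18 hours at 37 degrees C. The cells were HepG2 CAGA-GFP in 1% FBS DMEM, stimulated with 500 pg/mL TGF-beta after compound addition. %Activity was normalised to no-cell wells (complete cell-killing) and DMSO (no toxicity), and curves were fitted and classified.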
TGFb inhibitor: blocks TGF-b signaling; AID 588855; HepG2 CAGA-GFP TGF-b/SMAD3 reporter, GFP fluorescence, 18 h; TGF-beta stimulated, 500 pg/mL final; hit rate 1.2% among 410,000; Potency, µM (titrated, usually from 46.1 µM), without a hit: top-dose activity, negative = inhibition, actives largely listed as inhibitors; also: % is scaled to controls: 0 for no effect and ±100 for the full control effect; nearly all actives have a fitted effect of over 65% in size
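HEPG2 CAGA-GFP cells (1000/well, DMEM with 1% FBS) were pre-incubated 2 h at 37 degrees C, given compound by pin tool, then stimulated with TGF-beta at 500 pg/mL final for 18 h before per-cell GFP fluorescence imaging.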
* marks the source's active call; other numbers are inactive results; i = inactive; ? = inconclusive; . = no result given; [ ] = remark or other dose. Calls follow the shape of the dose curve; as a rule, active = well fitted curve in the direction sought with a large enough effect; inconclusive = small, poorly fitted or top-dose-only effect, or another doubt; inactive = no such curve, though single readings can be large; an effect the other way counts as inactive or inconclusive. Potency is read from the fitted curve at half-maximal effect.

SMILES	HTT ATP protect	ATXN2 expr inh	ATXN viability	HttQ103 aggreg	HepG2 viability	TGFb inhibitor
O=Cc1cc2c3c(c1)CCCN3CCC2	.	.	.	.	-30.6%	-21.8%
COc1cc(O)ccc1-c1nc2ccc(Br)cn2c1Nc1ccccc1C	.	.	.	.	15.8µM*	?
COc1ccc([C@H]2CC(=O)C=C(c3ccccc3)C2)cc1OC	.	-26.1%	i	.	-20.8%	-12.1%
CCn1c(-c2ccccc2F)nc2cc(NC(C)=O)cc(C(=O)N3CCNC(=O)C3CC(=O)OC)c21 (stereo not drawn)	.	.	i	.	.	.
COc1ccc(OC)c(CN2CCCC(c3nc(-c4ccncc4)ncc3-c3ccccc3C)C2)c1 (stereo not drawn)	.	.	i	.	.	.
Cc1cc(C)c2nc(N(CCCN(C)C)C(=O)c3ccc(S(=O)(=O)N4CCCCCC4)cc3)sc2c1	.	?	i	.	-74.3%	15.8µM*
Cc1cc(C(=O)COC(=O)c2ccccc2O)c(C)n1CC1CCCO1 (stereo not drawn)	.	0.355µM*	i	.	-2.8%	-6.5%
O=C(CCc1c[nH]c2ccccc12)NCc1ccncc1	.	-15.5%	i	.	-8.5%	-5.2%
CN(N=O)c1ccc(/C=C2\C=Cc3ccccc32)cc1	.	.	.	.	-4.2%	-4.7%
Cc1ccc(-c2ccc(C3C(C#N)=C(N)Oc4n[nH]c(C)c43)o2)cc1 (stereo not drawn)	-57.4%	-3.4%	i	?	15.8µM*	?
Oc1cc(-c2nc3ccccc3s2)cc2c1OCCN(Cc1cccn1-c1ncccn1)C2	.	.	i	.	.	.
COc1ccc(OC)c(-c2nc3c(C)n[nH]c(=O)c3[nH]2)c1	-24.1%[10 µM]	-20.7%	i	12.6µM*	-29.4%	-10.0%
O=C(Cn1c(SCC(=O)Nc2ccc(F)cc2)nc2ccccc21)NCc1ccc(Cl)cc1	.	-27.3%	?	.	-98.2%	12.6µM*
O=C(Nc1ccc(N2CCN(c3ccc(C(F)(F)F)cn3)CC2)nc1)c1cccs1	4.6%[10 µM]	?	i	-2.1%[9.22 µM]	-4.3%	?
CCOC(=O)C(C)(C)Sc1ncnc2nc[nH]c12	19.0%[10 µM]	9.5%	i	-11.8%	-3.2%	?
O=C(CN(C1CCCCC1)S(=O)(=O)c1ccc(F)cc1)NCC1CCCO1 (stereo not drawn)	.	-5.8%	?	.	7.08µM*	4.47µM*
CS(=O)(=O)c1nc([N+](=O)[O-])nn1CCCc1ccccc1	.	?	.	.	-187.4%	?
CN(C)S(=O)(=O)N(CC(=O)Nc1ccc2ccccc2c1)c1ccccc1	5.62µM*	-12.7%	i	?	1.1%	0.8%
NC(=O)c1sc2nc3c(c(-c4ccco4)c2c1N)CCC3	?	50.5%	i	4.47µM*	-35.6%	?
CCn1c(C)nc2cc(C(=O)N/N=C/c3cccc(OC)c3O)ccc21	-44.4%[10 µM]	14.1µM*	i	2µM*	-4.9%	0.1%
O=C(Nc1ccc(OC(F)F)cc1)c1nc(S(=O)(=O)Cc2ccccc2F)ncc1Cl	.	.	.	.	11.2µM*	12.6µM*
COc1ccc(-n2nc(C#N)c(Cl)cc2=O)cc1	-2.8%[10 µM]	?	.	25.1µM*	17.8µM*	15.8µM*
Cn1nnnc1Sc1ncnc2scc(-c3cccc(C(F)(F)F)c3)c12	.	14.1µM*	15.8µM*	.	-111.7%	?
CO[C@]12C(COC(N)=O)C3=C(C(=O)C(C)=C(N)C3=O)N1CC1NC12 (stereo partly drawn)	-288.7%	.	.	12.6µM*	.	.
O=C1C2=C(Nc3ccccc3SC2c2ccc(C(F)(F)F)cc2)c2ccccc21 (stereo not drawn)	.	?	.	.	-53.3%	11.2µM*
SMILES	HTT ATP protect	ATXN2 expr inh	ATXN viability	HttQ103 aggreg	HepG2 viability	TGFb inhibitor
CCOC(=O)C(C(=O)OCC)c1cc(Br)c2noc3c2c1C(=O)c1ccccc1-3	-87.2%	11.2µM*	20µM*	?	-52.8%	6.31µM*
O=C(CCN1CCc2ccccc21)c1ccc2c(c1)OCCO2	-43.9%	-30.4%	?	?	-44.7%	0.0%
CC(C)(C)n1ncc2c(=O)n(Cc3ccccc3C#N)cnc21	.	.	.	.	6.3%	-4.8%
CC(C)N=C=NC(C)C	-13.4%	.	.	.	.	.
O=C1C2=C(Nc3ccccc3SC2c2ccco2)c2ccccc21 (stereo not drawn)	5.3%	32.1%	?	15.1%	-29.6%	0.0%
O=C(NCCc1nc2ccccc2n1CCOc1ccccc1)C1CCCCC1	.	.	.	.	-2.8%	?
O=C(Nc1ccncc1)Nc1cccc(Cl)c1	.	-19.1%	i	.	-24.0%	-11.9%
COc1ccc(CN(C)C(=O)/C=C/c2ccc(S(=O)(=O)N3CCCCCC3)cc2)cc1	.	-6.4%	i	.	-10.3%	?
Cc1[nH]c2ccccc2c1/C=C/c1ccnc2ccccc12	.	.	.	.	-110.0%	12.6µM*
COc1ccccc1-c1ccnc(-n2ncc(C(=O)N(C)C(C)c3nc(C)cs3)c2C2CC2)n1 (stereo not drawn)	.	.	i	.	.	.
Cc1[nH]c2ccccc2c1C(c1c[nH]c2ccccc12)c1c(C)[nH]c2ccccc12	.	.	.	.	-46.8%	15.8µM*
O=C(NCCc1nnc2n1CCN(Cc1ccsc1)CC2)c1ccc(F)cc1	.	.	i	.	.	.
CC(=O)Nc1ccc(NC(=O)CCc2nc3ccccc3c(=O)[nH]2)cc1	20.7%[10 µM]	12.8%	i	14.1%[9.22 µM]	3.1%	1.2%
